# Sampled rows, rich in hits. Any-hit rate of the full collection: about 17%.
# HT1080NT lethal: qHTS for induction of synthetic lethality in tumor cells producing 2HG: qHTS for the HT-1080-NT fibrosarcoma cell line; HT-1080-NT fibrosarcoma viability, CellTiter-Glo ATP luminescence, 48 h; Potency, µM (doses to about 46.1 µM), for inactives: at the highest dose activity, negative = less viability, actives largely listed as cytotoxic; hit rate 1.6% among 360,000; AID 686970, 2013;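 further: NT is the 2HG producing partner of a matched IDH1 knockdown line; 0% = DMSO-treated cells and -100% = media-only wells without cells; nearly all actives have a fitted effect of over 55% in size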
#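 Fibrosarcoma NT cells, 750 per well in 5% FBS RPMI, were exposed to compound for 48 hours. Viability: CellTiter-Glo luminescence.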
# TGFb inhibitor: qHTS for Inhibitors of TGF-b | HepG2 CAGA-GFP TGF-b/SMAD3 reporter, GFP fluorescence, 18 h; TGF-beta stimulated, 500 pg/mL final | Potency, µM (titrated, usually from 46.1 µM), for inactives: at the highest dose activity, negative = inhibition, actives largely listed as inhibitors | hit rate 1.2% among 410,000; further: on the % scale 0 is the no-effect control and ±100 the full control effect; nearly all actives have a fitted effect of over 65% in size
#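 GFP signal (ex488/em500-530) from TGF-beta-stimulated HEPG2 CAGA-GFP cells, 500 pg/mL final, 18 h at 37 degrees C in DMEM plus 1% FBS, normalized to unstimulated and DMSO-stimulated controls.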
# HepG2 tox: qHTS for Inhibitors of TGF-b: Cytotox Counterscreen; HepG2 CAGA-GFP viability, ATP luminescence, 18 h; Potency, µM (highest dose often 46.1 µM), for inactives: at the top dose activity change, negative = cytotoxicity, actives largely listed as cytotoxic; hit rate 0.76% among 410,000
#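 CellTiter-Glo luminescence gave cytotoxicity after 18 hours at 37 degrees C. The cells were HepG2 CAGA-GFP in 1% FBS DMEM, stimulated with 500 pg/mL TGF-beta after compound addition. %Activity was normalised to no-cell wells (complete cell-killing) and DMSO (no toxicity), and curves were fitted and classified.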
# TDP1 cell noCPT: qHTS for Inhibitors of human tyrosyl-DNA phosphodiesterase 1 (TDP1): qHTS in cells in absence of CPT. Potency, µM (titrated, usually from 46.2 µM), for inactives: at the highest dose activity change, negative = growth inhibition, hits mostly inhibitors. hit rate 15% among 420,000. DT40 Tdp1-/- hTDP1 cells, no CPT, ATP luminescence, 48 h. AID 686978, 2013; further: on the % scale 0 is the no-effect control and ±100 the full control effect; nearly all actives have a fitted effect of over 55% in size
#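 No-CPT arm: Tdp1-/-;hTDP1 DT40 cells (400/well) plus compounds, incubated ≥48 hr at 37 °C. Readout CellTiter-Glo luminescence.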
# HT1080 IDH1KD tx: qHTS for induction of synthetic lethality in tumor cells producing 2HG: qHTS for the HT-1080-IDH1KD cell line | HT-1080 IDH1 knockdown viability, ATP luminescence, 48 h | Potency, µM (series often up to 46.1 µM), for inactives: top-dose activity, negative = toxicity, hits mostly cytotoxic | hit rate 2% among 360,000;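 further: 0% = DMSO wells and -100% = cell-free medium wells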
#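 Assay cells: HT-1080 with IDH1 knockdown, 750 per well, RPMI/5% FBS. Exposure: 48 h at 37 °C following 2 h pre-incubation. Read: CellTiter-Glo luminescence; fitted concentration-response, curve class assigned.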
# TDP1 cell CPT: qHTS for Inhibitors of human tyrosyl-DNA phosphodiesterase 1 (TDP1): qHTS in cells in presence of CPT | Potency, µM (top dose mostly 46.2 µM), inactives show at the highest dose activity change, negative = growth inhibition, most hits filed as inhibitors | hit rate 12% among 420,000 | chicken DT40 Tdp1-/-;hTDP1 cells + 20 nM CPT, ATP luminescence, 48 h; further: on the % scale 0 is the no-effect control and ±100 the full control effect; nearly all actives have a fitted effect of over 55% in size
#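 Chicken DT40 Tdp1-/- cells complemented with human TDP1, 400 cells/well, exposed to compounds plus 20 nM camptothecin for at least 48 h at 37 C; viability read as ATP content by CellTiter-Glo luminescence.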
# * marks the source's active call; other numbers are inactive results; ? = inconclusive; . = no result shown; [ ] = remark or other dose. The call rests on the fitted dose curve; in most records, active means well fitted curve in the direction sought with a large enough effect; inconclusive means small, poorly fitted or top-dose-only effect, or another doubt; inactive means no such curve, though single readings can be large; an effect the other way counts as inactive or inconclusive. Potency means the concentration at half of the fitted maximal effect.
SMILES,HT1080NT lethal,TGFb inhibitor,HepG2 tox,TDP1 cell noCPT,HT1080 IDH1KD tx,TDP1 cell CPT
O=C1CC(NN2CCCCC2)C(=O)N1c1ccccc1 (stereo not drawn),13%,9%,-1%,2%,11%,7%
CCN(CC)c1ccc(S(=O)(=O)N2CCCCC2)cc1NC(=O)CSCc1c(C)noc1C,-3%,-12%,-22%,?,-16%,?
COc1ccc(-c2n[nH]c(C(F)(F)F)c2-c2cc3ccccc3o2)c(O)c1,?,?,13µM*,15µM*,?,13µM*
COc1cccc(CNC(=O)c2cccc(S(=O)(=O)N3CCN(Cc4ccccc4)CC3)c2)c1,1%,-11%,-9%,-18%,-3%,-9%
O=C(c1ccc2c(c1)N(Cc1ccccc1F)C(=O)c1ccccc1S2(=O)=O)N1CCN(c2ccccc2F)CC1,.,6%,-7%,?,.,?
COc1cccc(/C=N/n2c(N)c(S(=O)(=O)c3cccs3)c3nc4ccccc4nc32)c1OC,7%,2%,-3%,5.8µM*,7%,7.3µM*
C=CCC(C(=O)Oc1c(C(C)(C)C)cc(C)cc1C(C)(C)C)c1ccccc1 (stereo not drawn),19%,1%,-6%,?,29%,-27%
Cc1nc(-c2ccc(S(=O)(=O)N3CCN(Cc4ccccc4)CC3)s2)cs1,?,-24%,-2%,9.2µM*,-14%,?
CSc1cccc(NC(=O)C2CCCN2S(=O)(=O)c2ccc(Br)s2)c1 (stereo not drawn),?,-1%,-27%,23µM*,?,?
CCCn1c(=O)c(C(=O)Nc2ccccc2)c(O)c2ccccc21,7%,7%,8%,?,3%[9.24 µM],?
O=C(NCc1ccc(F)c(F)c1)c1ccc(-c2ccc(F)c(F)c2)c2ccoc12,-24%,-32%,-17%,21µM*,-12%,18µM*
CCOc1cc(-c2nc(C)c(C(C)=O)n2O)ccc1OCC(=O)Nc1cccc(C)c1,-3%,2%,2%,-4%,0%,5%
Cn1cc([N+](=O)[O-])c(C(=O)Nc2nc(-c3ccc(Cl)cc3)cs2)n1,2.9µM*,?,6.3µM*,?,3.3µM*,?
COc1ccc(NC(=O)[C@@H](c2ccccc2)N2Cc3ccccc3C2=O)cc1OC,.,10%,13%,-25%,.,-19%
N#CC1=C(N)NC(SCc2ccccc2)=C(C#N)C12CCCC2,0%,-10%,15%,18µM*,1%,?
COC(=O)/C=C1/C(=O)N/C(=N\c2nc(C)cc(C)n2)N1c1ccc(OC)cc1,20%,0%,-11%,1%,7%,21%
COc1cc(F)ccc1-c1csc(C(O)c2ccc(F)c(F)c2)n1 (stereo not drawn),?,?,-43%,13µM*,?,?
O=[N+]([O-])c1cc(CN2CCCC2)c2cccnc2c1O,16µM*,6%,1%,?,?,3%
O=C(N/N=C/c1ccccc1)c1ccc(CN2C(=O)c3cccc4cccc2c34)cc1,21µM*,0%,-27%,-19%,?,-12%
COCc1ccc(CN2CCOc3c(O)cc(-c4cc(C)c5ccc(F)cc5n4)cc3C2)o1,.,.,.,?,.,-1%[9.04 µM]
COc1ccccc1NC(=O)C1=C(C)Nc2nnnn2C1c1ccccc1OC (stereo not drawn),2%,-5%,2%,-8%,-2%,6%
Cc1ccc(-n2ccnc(NCc3cccs3)c2=O)cc1C,.,?,0%,13µM*,.,?
O=[N+]([O-])c1ccc(N2CCN(Cc3ccncc3)CC2)cc1,-11%,-16%,-2%,18µM*,-9%,?
Cc1ccc(NC(=O)Cn2nnc(-c3nc(-c4ccncc4)no3)c2N)c(C)c1,.,.,-14%,13%,.,3%
O=C(COc1ncnc2ccccc12)Nc1cc([N+](=O)[O-])ccc1F,9%,2%,-25%,3%,0%,-3%
SMILES,HT1080NT lethal,TGFb inhibitor,HepG2 tox,TDP1 cell noCPT,HT1080 IDH1KD tx,TDP1 cell CPT
COc1ccc(N/N=C(\C#N)C(=N)N2CCCCC2)cc1,2%,0%,5%,?,-30%,-13%
O=C1c2cccc3c([N+](=O)[O-])ccc(c23)C(=O)N1CCc1ccccn1,2%,-19%,-28%,5.2µM*,-16%,13µM*
COc1ccc(NC(=O)Nc2ccc3c(c2)CC(=O)N([C@H](C)CO)C[C@H](C)[C@H](CN(C)Cc2ccc(C(=O)O)cc2)O3)cc1,17%,14%,26%,0%,8%,-13%
CCCc1nc2ccc(C)cn2c1Cc1ccc(C)cc1,?,?,-22%,18µM*,?,21µM*
C=CCc1cccc(/C=C/c2cc(=O)c3ccccc3[nH]2)c1O,-6%,-8%,-18%,7.3µM*,-13%,7.3µM*
COc1ccc(S(=O)(=O)N(CC(=O)Nc2cccnc2)c2ccc(C)cc2)cc1OC,.,?,-12%,-22%,.,-15%
NC(=O)CSc1oc(-c2cccs2)nc1S(=O)(=O)c1ccc(Br)cc1,.,-4%,-1%,?,.,-14%
Nc1c(C(=O)NCc2ccccc2)nnn1Cc1cccc(Br)c1,.,?,-41%,5.8µM*,.,4.6µM*
COc1ccc(C)cc1S(=O)(=O)N1CCCC(C(=O)N2CCOCC2)C1 (stereo not drawn),21%,0%,3%,19%,7%,-1%
CN1CCc2c(sc(N)c2C(N)=O)C1,-2%[9.24 µM],22%,19%,21µM*,-2%,26µM*
CCN1CCN(S(=O)(=O)c2ccc(Cl)c(C(=O)N(C)Cc3cccs3)c2)CC1,1%[9.24 µM],-25%,-22%,?,-6%,?

# Assay outcomes deposited in PubChem by National Center for Advancing Translational Sciences (NCATS).
